According to PubChem BioAssay AID778 (Sanford-Burnham Center for Chemical Genomics, 2007):
Among all 96,000 compounds or so, about 20,000 (21%) were called active. Only a sample is shown. A number with no mark means an inactive call.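 The calls were made as follows: active = CYP2C19 inhibition above a set limit at 5 µM in the primary screen (cut at about 50% in these data); inactive = the rest.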

biological target: Cytochrome P450 2C19 (Homo sapiens) (UniProt P33261); experiment: blockers of cytochrome P450 2C19 activity – biochemical, luminescence, ADME assay, primary screen (AID 778); settings: CYP2C19 Supersomes, luciferin-H EGE luminescence, 30 min; at 5 µM; stronger effect = higher value;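 also: plate controls were negative control wells for no effect and 2.5 mM tranylcypromine positive control for full effect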
Sequence (P33261 whole entry, looked up): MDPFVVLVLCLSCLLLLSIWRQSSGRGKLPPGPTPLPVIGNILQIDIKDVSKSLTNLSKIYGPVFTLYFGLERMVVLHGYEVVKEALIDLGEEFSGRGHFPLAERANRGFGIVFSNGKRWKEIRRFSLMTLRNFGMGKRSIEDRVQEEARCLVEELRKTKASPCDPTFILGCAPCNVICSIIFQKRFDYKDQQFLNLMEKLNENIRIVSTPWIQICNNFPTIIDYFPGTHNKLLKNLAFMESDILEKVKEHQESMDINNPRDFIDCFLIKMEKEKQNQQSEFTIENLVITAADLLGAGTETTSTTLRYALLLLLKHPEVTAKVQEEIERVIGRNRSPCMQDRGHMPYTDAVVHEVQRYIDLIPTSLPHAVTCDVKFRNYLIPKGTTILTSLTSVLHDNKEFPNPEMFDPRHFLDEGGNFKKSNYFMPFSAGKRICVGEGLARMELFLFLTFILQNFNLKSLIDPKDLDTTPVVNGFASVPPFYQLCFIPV

Structure (SMILES)	inhibition
COc1ccc(-c2oc3ncn(Cc4ccco4)c(=N)c3c2-c2ccc(OC)cc2)cc1	33.8%
CCCCCOC(=O)NCCOC(=O)Nc1ccc(C(=O)OCC)cc1	4.4%
Cc1ccc(NC(=O)c2nc[nH]c2C(=O)N2CCCCC2)c(C(=O)c2ccccc2)c1	20.4%
COc1ccc(-c2cc(C(F)(F)F)nc(S(C)(=O)=O)n2)cc1OC	12.6%
Cc1nnc(NC2=NCCCCC2)o1	-3.5%
CCOC(=O)CSc1nnc(CNC(=O)c2cccs2)n1-c1cc(OC)ccc1OC	58.2% (active)
Cc1nnc(SCC(N)=O)n1CC1CCCO1 (stereo not given)	8%
CCOC(=O)c1cc(-c2ccc(Cl)s2)nc2c1c(C)nn2C	17.2%
COC(=O)Nc1c(C)n(C)n(-c2ccccc2)c1=O	-13.8%
Cc1nn(-c2ccccc2)c(C)c1C(=O)OCC(=O)NC(=O)NC1CCCCC1	28.3%
CCN(CC)CCN1C(=O)C(=O)/C(=C(/O)c2cnn(-c3ccccc3)c2C)C1c1cccs1 (stereo not given)	-2%
CCCCc1nccn1CCn1ccnc1CCCC	-17.6%
O=C(c1ccccc1)N1CCN(c2ccc([N+](=O)[O-])c(NCc3ccco3)c2)CC1	82.3% (active)
COc1ccc(-c2nc(CS(=O)CC(=O)NCc3cccnc3)c(C)o2)cc1OC (stereo not given)	24.2%
Cc1ccc(C)c(NC(=O)C2Cc3ccccc3CN2C(=O)OCc2ccccc2)c1 (stereo not given)	62.3% (active)
O=C(NC1CCCCC1)C1c2ccccc2C(=O)N1Cc1ccco1 (stereo not given)	12.4%
O=C(CCS(=O)(=O)c1cccc2nonc12)NCCc1ccccc1Cl	75% (active)
Cc1ccc(-n2ncc3c(=O)n(-c4ccc(C)c(C)c4)c(-c4ccco4)nc32)cc1	30.9%
CCOCCOCCC(C(=O)O)P(=O)(c1ccccc1)c1ccccc1 (stereo not given)	-2.4%
COC(=O)C1=C(C)N(C)C(C)=C(C(=O)OC)C1c1cccc(Br)c1	79.2% (active)
Cc1cnc(NC(=O)CSc2nnc(C)s2)s1	19.7%
COc1ccccc1Nc1ncnc2c1oc1ccccc12	30.1%
CCCCNC(=O)C(=O)c1ccccc1NC(C)=O	13%
COC(=O)c1ccccc1NC(=O)CN(Cc1ccccc1)S(C)(=O)=O	17.1%

Structure (SMILES)	inhibition
Cc1cc(N=CC2=C(O)CCCC2=O)no1	2.1%
COc1ccc(OCC(=O)OCC(=O)Nc2ccc(S(=O)(=O)N3CCCCC3)cc2)cc1	21.1%
C=CCOC(=O)C1=C(C)NC(C)=C(C(=O)OCC=C)C1c1cccs1	77% (active)
O=C(CCc1ccccc1)Nc1ccc(NC(=O)C2CC2)nc1	18.9%
C/C(=N\O)C1(C)N(O)C(C)(C)C(c2ccc(Br)cc2)=[N+]1[O-] (stereo not given)	-15.7%
CCC1(C)Cc2c(sc3nnn(CC(=O)Nc4ccc(Cl)cc4)c(=O)c23)CO1 (stereo not given)	22.1%
Cc1ccc(C(C(=O)NCc2ccco2)N(CC2CCCO2)C(=O)Cn2nnc3ccccc32)cc1 (stereo not given)	17.2%
Cn1c(SCC(=O)c2cccs2)nnc1-c1ccco1	42.3%
O=C(O)COc1nsnc1N1CCOCC1	-5.8%
COc1ccc(C2C(C#N)=C(N)Oc3cc(N)ccc32)cc1OC (stereo not given)	74.9% (active)
COC(=O)Cc1cc(=O)oc2c(C)c(O)ccc12	17.9%
CC(=O)c1ccc(NC(=O)N[C@@H](Cc2ccccc2)C(=O)O)cc1	28.5%
COc1ccc(S(=O)(=O)N2CCCC(C(=O)Nc3ccc(NC(=O)c4ccccn4)cc3)C2)cc1 (stereo not given)	20.8%
CN1CCCN(S(=O)(=O)c2ccc3c(c2)OCCO3)CC1	-1.5%
N#CCCN1CCN(S(=O)(=O)c2ccc(S(=O)(=O)NC3CCCCC3)cc2)CC1	13.3%
COc1ccc(Cn2cccc(NC(=O)Nc3ccc(C#N)cc3)c2=O)cc1	5.5%
O=C1c2ccccc2S(=O)(=O)N1CC(O)Cn1c2ccccc2c2ccccc21 (stereo not given)	73.4% (active)
COC(=O)CSc1snnc1-c1ccc(Cl)c(Cl)c1	44.8%
COc1ccc(C(=S)Nc2ccccc2)cc1	65.2% (active)
CCc1ccccc1NC1c2ccccc2C(=O)N1c1cccnc1 (stereo not given)	81.5% (active)
Oc1ccc(-c2csc(Nc3cccnc3)n2)cc1	78.4% (active)
Cn1c(CC(=O)Nc2ccccc2)nnc1SCC(=O)c1ccccc1	33.2%
Cc1ccc(-c2csc(N(Cc3ccco3)C(=O)c3cccs3)n2)cc1	68.5% (active)
O=c1c2ccccc2nc(CSc2nnnn2-c2ccccc2)n1-c1ccccc1	-5.9%

Structure (SMILES)	inhibition
COc1ccc2oc(=O)c(C(=O)O)cc2c1	-14.5%
CCOc1cccc(NC(=O)C2CCCN(S(=O)(=O)c3ccc(OC)cc3)C2)c1 (stereo not given)	48.2%
COC(=O)c1ccc(C(=O)OC)c(NC(=S)N2CCCCC2)c1	16.7%
CCN=C1SC(CC(=O)Nc2ccc(C)cc2)C(=O)N1CC (stereo not given)	38.5%
c1ccc(-c2ccnc3nc(-n4cccc4)nn23)cc1	1.1%
Cc1cc(=O)[nH]c(SCC(N)=O)c1C#N	-8.9%
CC(=O)c1ccc2c(c1)c1ccccc1n2CC(C)C	16.4%
CCOC(=O)C1=C(CSc2nnnn2C)N(C)C(=O)NC1c1ccccc1 (stereo not given)	79.5% (active)
COc1cccc(N(CC(=O)NC2CCCC2)C(=O)Cn2nnc(-c3ccc(C)cc3)n2)c1	28.4%
CC1CCN(C(=O)CN(c2ccc(Oc3ccccc3)cc2)S(C)(=O)=O)CC1	28.4%
O=C(O)CC(Cn1cnnn1)c1ccccc1 (stereo not given)	-11.5%
CCOC(=O)[C@H]1CCC[C@@H](NS(=O)(=O)c2ccc(NC(C)=O)cc2)C1	57.9% (active)
C=C(C)Cn1c(C)cc(C)c(S(=O)(=O)c2ccccc2C)c1=O	19.6%
CCOc1ccccc1NC(=O)Nc1cc(OC)ccc1OC	1.1%
CCc1cccc(C)c1NC(=O)CSc1nnc(-c2ccco2)n1N	76% (active)
Cc1ccc(N)cc1-n1c(C)ccc1C	23.2%
O=C(NCc1ccco1)c1cc2sccc2n1Cc1ccc(F)cc1	32.8%
CCOC(=O)Cn1c(SC)nc2sc3c(c2c1=O)CC(C)(C)OC3	8.2%
CC(C)C(=O)Nc1nnc(Sc2ccc(N(C)C)cc2)s1	47.8%
O=C(NCC1CCCO1)c1ccc2ccccc2n1 (stereo not given)	-2.7%
Cc1ccc(C2NC(=S)NC3=C2N2CCC3CC2)cc1 (stereo not given)	-8.9%
CSCCC(Nc1nc2ccccc2s1)C(=O)O (stereo not given)	12.6%
COc1cc2c(cc1OC)C(c1ccc(C)o1)CC(=O)N2 (stereo not given)	-11%
COc1ccc(COC(=O)c2n[nH]c3ccccc23)cc1F	57.1% (active)

Structure (SMILES)	inhibition
CC(c1ccco1)N(C(=O)Nc1ccccc1)C1CCCCC1 (stereo not given)	76.2% (active)
O=C1c2ccncc2C(=O)N1C1CCCCC1	-1.7%
CCCc1cc(=O)[nH]c(SCC(=O)c2cc(C)n(CCC)c2C)n1	29.3%
CCCCn1c(=S)[nH]c2cc(S(=O)(=O)N3CCCCC3)ccc21	25.4%
CCOc1ccc(N2C(=O)CC(N(O)c3ccccc3)C2=O)cc1 (stereo not given)	20.3%
O=S(=O)(Nc1nccs1)c1ccc2c(c1)OCCO2	56.7% (active)
COc1ccccc1C1C2=C(COC2=O)Nc2cc3c(cc21)OCO3 (stereo not given)	91.7% (active)
Cc1csc(NC(=O)C2CCCN2C(=O)OCC(C)C)n1 (stereo not given)	29.2%
O=C(O)C1OC(C(=O)O)C2C1C(F)(F)C2(F)F (stereo not given)	-0.7%
CCCCC(=O)Nc1ccc2c(c1)C(=O)NC2=O	-10.8%
O=C(CSCc1ccccc1)N1CCc2ccccc21	51.6% (active)
COc1ccc(-c2nnc(SCC(=O)c3cccs3)o2)c(OC)c1	14.1%
CCCOc1cc(C)c(S(=O)(=O)n2nnc3ccccc32)cc1C	-9.4%
O=C(NCc1cccs1)C1CCN(S(=O)(=O)c2ccc3c(c2)OCCO3)CC1	17.6%
Cc1cc(C)nc(N(C#N)CC(=O)Nc2ccccc2)n1	-2.6%
O=c1[nH][nH]c(=O)c2cc(N3CCCC3)ccc12	0.9%
Cc1ccc(-n2c(C)cc(/C=N/Nc3ccc([N+](=O)[O-])cn3)c2C)c(C)c1	-0.3%
COC(=O)c1ccc(C2C(Oc3ccccc3C)C(=O)N2CCc2ccc(OC)c(OC)c2)cc1 (stereo not given)	65.2% (active)
Cc1ccc(C(c2nnnn2CS(=O)(=O)c2ccc(C)cc2)N2CCC(C(N)=O)CC2)cc1 (stereo not given)	0.4%
CN(CCCC(=O)Nc1nccs1)S(=O)(=O)c1ccc(Cl)cc1	51% (active)
CC(=O)Cc1nsc(NC(=O)c2csc3c2CCCC3)n1	42.6%
Cc1ccc(C(=O)NCC2CCCO2)o1 (stereo not given)	-1.3%
CCOC(=O)N1CCC(NC(=O)CCc2cn(C)c3ccccc23)CC1	15.5%
